# Tau ThT inhib: qHTS for Inhibitors of Tau Fibril Formation, Thioflavin T Binding | actives 2.1% (n = 270,000) | AID 1460, 2008 | Microtubule-associated protein tau (Homo sapiens), P10636 | recombinant tau K18 P301L, heparin-induced fibrillization, ThT fluorescence | Potency, µM (titrated, usually from 57.4 µM), without a hit: at the top dose activity, negative = inhibition, actives largely listed as inhibitors; also: nearly all actives have a fitted effect of over 55% in size
# Target sequence (P10636 561-689 P618L limits assumed): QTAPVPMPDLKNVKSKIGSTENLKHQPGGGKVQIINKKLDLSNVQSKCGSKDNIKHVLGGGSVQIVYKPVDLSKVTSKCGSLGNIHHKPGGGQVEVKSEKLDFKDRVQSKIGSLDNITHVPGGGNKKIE
#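 ThT emission at 510 nm, taken 1 hr after adding 30 uM dye, quantifies aggregates formed when 20 uM heparin acts on human tau K18 P301L for 6 hr at 37 C.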
# Tau fluor cs: Counterscreen qHTS for Inhibitors of Tau Fibril Formation, Fluorescence Polarization; AID 1463, 2008; tau K18 P301L (four-repeat tau fragment) Alexa594 fluorescence, heparin fibrillization; Potency, µM (series often up to 57.7 µM), for inactives: at the top dose activity change, negative = decrease; actives 0.93% (n = 280,000); also: nearly all actives have a fitted effect of over 55% in size
#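 Human K18 P301L tau (15 uM unlabeled plus 0.24 uM Alexa 594-labeled, final) in 100 mM sodium acetate pH 7 was mixed with compound and 20 uM heparin and incubated 6 hr at 37 C.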
# RORgamma inh: qHTS for inhibitors of ROR gamma transcriptional activity; actives 5.4% (n = 310,000); AID 2551, 2010; Drosophila S2 Gal4-RORgamma UAS-luciferase reporter, 20 h; Potency, µM (doses to about 53.6 µM), without a hit: at the top dose activity change, negative = inhibition, hits mostly inhibitors; also: nearly all actives have a fitted effect of over 60% in size
# Target sequence (P51450 whole entry, looked up, the tested form may be a part): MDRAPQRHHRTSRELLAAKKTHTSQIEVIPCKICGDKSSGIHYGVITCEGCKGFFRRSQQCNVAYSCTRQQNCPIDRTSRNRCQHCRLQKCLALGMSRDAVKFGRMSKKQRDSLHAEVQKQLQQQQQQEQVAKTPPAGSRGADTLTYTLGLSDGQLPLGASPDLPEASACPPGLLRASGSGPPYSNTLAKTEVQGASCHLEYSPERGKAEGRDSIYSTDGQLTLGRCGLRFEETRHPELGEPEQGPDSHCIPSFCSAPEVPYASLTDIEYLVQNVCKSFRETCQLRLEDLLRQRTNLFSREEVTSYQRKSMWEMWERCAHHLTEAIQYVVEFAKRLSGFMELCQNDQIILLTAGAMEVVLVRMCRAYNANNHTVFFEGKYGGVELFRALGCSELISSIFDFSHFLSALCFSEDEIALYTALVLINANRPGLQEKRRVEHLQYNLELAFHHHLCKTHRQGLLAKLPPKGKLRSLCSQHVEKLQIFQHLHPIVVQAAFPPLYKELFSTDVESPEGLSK
#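 A Gal4/UAS one-hybrid system in insect cells: metallothionein-promoter Gal4–ROR gamma fusion plus Photinus luciferase reporter. Copper sulfate 700 uM final, 20 hr ambient incubation, luminescent detection after 10 min with reagent.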
# Gal4-VP16 FLuc: VP16 counterscreen qHTS for inhibitors of ROR gamma transcriptional activity; Drosophila S2 Gal4-VP16 UAS-luciferase, luminescence, 20 h; Potency, µM (highest dose often 53.6 µM), for inactives: top-dose activity, negative = inhibition, actives largely listed as inhibitors; actives 3.5% (n = 310,000);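 also: Gal4-VP16 expression switched on by copper sulfate through the metallothionein promoter; nearly all actives have a fitted effect of over 50% in size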
# Tau fibril FP: qHTS for Inhibitors of Tau Fibril Formation, Fluorescence Polarization | Microtubule-associated protein tau (Homo sapiens), P10636 | K18 P301L tau heparin fibrillization, Alexa594 FP, 6 h | Potency, µM (doses to about 57.7 µM), for the others: top-dose activity, negative = inhibition, actives largely listed as inhibitors | actives 0.39% (n = 280,000) | AID 1468, 2008; also: nearly all actives have a fitted effect of over 55% in size
#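 Steps: dispense K18 P301L tau (15 uM plus 0.24 uM Alexa 594 tracer, final) in pH 7 sodium acetate; add compound; add heparin (20 uM final); incubate 6 hr, 37 C; add ThT (30 uM final); after 1 hr ambient, read FP.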
# * marks the source's active call; other numbers are inactive results; u = inconclusive; x = no result shown; ! = not confirmed by another sample; [ ] = dose if it differs, or a comment. Most compounds without a hit are left out; they make up all but 7.3% or so of the library. Calls follow the shape of the dose curve; as a rule, active = well fitted curve in the direction sought with a large enough effect; inconclusive = small, poorly fitted or top-dose-only effect, or another doubt; inactive = no such curve, though single readings can be large; an effect the other way counts as inactive or inconclusive. % is scaled to controls: 0 for no effect and ±100 for the full control effect; potency is read from the fitted curve at half-maximal effect.
SMILES,Tau ThT inhib,Tau fluor cs,RORgamma inh,Gal4-VP16 FLuc,Tau fibril FP
CC(=O)C1=C(C)NC(=O)NC1/C=C/c1ccccc1 (configuration not stated),-4%,1%,17%,-2%,-4%
CCNC(=S)Nc1cc2oc3ccccc3c2cc1OC,x,x,21%,14%,x
Cc1ccc(C(=O)N2CCN(CCc3ccncc3)CC2)cc1,-1%,-4%,x,x,-5%
Fc1ccc(Nc2nc(SCc3ccc(Cl)cc3)nc3ccccc23)cc1,u,u,x,x,7.9µM*
CC/C(=N\NC(=O)C1CCCC1)c1cccc(Br)c1,x,x,1%,21%,x
C=CCOC(=O)N[C@H](/C(C(=O)OC)=C(\C)NCc1ccccc1)c1ccc(C)cc1,u,-4%,-17%,2%,8%
COc1ccc(NC(=S)Nc2ccccn2)c(OC)c1,u,-12%,1.3µM*,-3%[0.365 µM],3%
N#Cc1ccc(CSc2nc3c(c(=O)[nH]2)CCC3)cc1,-11%,-8%,x,x,u
Cc1cccc(N2CCN(C(=O)C3CCC(CNS(=O)(=O)c4cccs4)CC3)CC2)c1C (configuration not stated),x,x,u,11µM*,x
Cc1cccc(N2CCN(C(=O)C3CCC(CNS(=O)(=O)c4ccc(Br)s4)CC3)CC2)c1C (configuration not stated),-10%,-3%,x,x,-9%
C=CCN1C(=O)C(Cc2ccccc2)S/C1=N/N=C/c1cccs1 (configuration not stated),-11%,-22%,-10%,8%,-9%
COc1cccc(/C=N/NC(=O)c2cnccn2)c1O,u,1%,2.2µM*,2.5µM*,3%
Cc1cc(C)c(-n2c(C)cc(/C=C3/NC(=O)NC3=O)c2C)c(C)c1,u,u,-1%,-2%,-10%
CC(=O)Nc1ccc(Nc2nc3c(S(=O)(=O)c4cccc(Cl)c4)nnn3c3ccsc23)cc1,12%,-15%,x,x,-8%
O=C(CCC(=O)N/N=C/c1c[nH]c2ccccc12)NCc1ccccc1,-8%,-11%,-2%,3%,8%
COc1ccc(C(=O)N2CCC3(CCCN(C(=O)NC(C)C)C3)CC2)cc1,x,x,13%,-5%,x
COc1ccc(Cl)cc1NC(=S)N1CCCCCC1,x,x,u,-30%,x
CCC(C(=O)Nc1ccc(F)cc1F)n1nc(-c2ccccc2)c2c(c1=O)CCCC2 (configuration not stated),-15%,-7%,x,x,0%
Cc1ccc2sc(NC(=O)CSc3nc(C)cc(C)c3C#N)nc2c1,u,u,0.71µM*,u,-12%
O=C(Nc1ccc2nn(-c3ccc(Cl)cc3)nc2c1)c1cc2ccccc2o1,-3%,1%,x,x,-14%
CC(C)(C)N1C(=O)[C@@H]2[C@H]3C(=CC[C@H]2C1=O)C(=O)[C@H]1O[C@H]1[C@H]3O,u,-12%[11.6 µM],1.4µM*,u,u
O=S(=O)(Nc1ccc(-n2cccc2)cc1)c1ccc(Cl)cc1Cl,-17%,u,20µM*,14µM*,-16%
CCOCCn1c(CC)nc2ccccc21,-15%,-12%,-42%,2%,-4%
S=C(NCc1ccco1)NC1CCCc2ccccc21 (configuration not stated),1%,0%,4.5µM*,13µM*,-1%
Cc1cc(Nc2cccc(C(F)(F)F)c2)nc2ccc(NC(=O)c3cccnc3)cc12,-17%,8.9µM*[quencher],x,x,u
SMILES,Tau ThT inhib,Tau fluor cs,RORgamma inh,Gal4-VP16 FLuc,Tau fibril FP
c1ccc(N(c2ccccc2)c2nc(N3CCCC3)nc(-n3ccnc3)n2)cc1,u,-18%,7.1µM*,11µM*,-9%
COc1cccc2c1C(=O)c1c(O)c3c(c(O)c1C2=O)C[C@@](O)(C(C)=O)C[C@@H]3O[C@H]1C[C@H](N)[C@H](O)[C@H](C)O1,4µM*,-10%,2.5µM*,6.3µM*!,25µM*
CC(Oc1ccccc1)C(=O)Nc1c(C(=O)Nc2cccc(F)c2)oc2ccccc12 (configuration not stated),10%,u,x,x,10µM*
Nn1cnnc1SC1CCCCC1NS(=O)(=O)c1ccccc1 (configuration not stated),-1%,-2%,-16%,8.9µM*,-1%
COc1ccc(C(=O)c2sc3nc(-c4ccc(F)cc4)ccc3c2N)cc1,u,u,x,x,-11%
C(=N\NC1=Nc2cccc3cccc1c23)/c1ccccn1,2.8µM*,u,0.04µM*,x,4%
O=C(NCCN1CCOCC1)C1(C(F)(F)F)CC(CCCO)CCCO1 (configuration not stated),x,x,17%,-5%,x
CCc1cccc(C)c1NC(=S)NCc1ccc2[nH]c(C)cc2c1,-15%,u,4µM*,10µM*,13%
COc1ccc(Oc2ncc3nc(-c4cccs4)c(=O)n(CCC#N)c3n2)cc1,x,x,-12%,-1%,x
Cc1cc(C)n(-c2ccc(NC(=O)C3CCCCN3C(=O)c3ccoc3C)cc2)n1 (configuration not stated),x,x,22%,5%,x
Cc1ccc(-n2nc3ccc(NC(=S)NC(=O)/C=C/c4ccco4)cc3n2)cc1,u,-18%,3.2µM*,u,10%
CNC(=S)N/N=C/c1ccco1,-8%,0%,2.5µM*,5.6µM*,0%
CN(C(=O)CN1C(=O)/C(=C/c2ccccc2Cl)SC1=S)C1CCS(=O)(=O)C1 (configuration not stated),x,x,10µM*,u,x
O=C(Nc1ccc(N2CCOCC2)cc1)c1ccc([N+](=O)[O-])cc1,2.8µM*,-19%,11%,-17%,1%
COC(=O)c1cc(=O)n(CCc2ccc(OC)cc2)c(=Nc2ccc(F)c(Cl)c2)s1,u,-12%,8%,3%,0%
Cc1ccc(NC(=O)c2cn(-c3ccccc3)nc2-c2ccccc2)cc1,-16%,-20%,x,x,-4%
CCC(C)Sc1nc2ccccc2n1CC(=O)O (configuration not stated),1%,0%,13µM*,2%,1%
C[C@@H](c1ccccc1)N1C(=O)[C@@H]2[C@H]3C(=CC[C@H]2C1=O)C(=O)[C@H]1O[C@H]1[C@H]3O,u,-14%[11.6 µM],3.5µM*,u,u
Oc1c(C2=NCCNC(C(F)(F)F)=C2)ccc2ccccc12,6.3µM*,u,-34%,3%[10 µM],u
O=C(Nc1nnc(-c2ccccc2Cl)o1)c1nc2ccccc2s1,-18%,-9%,1.1µM*,u,-12%
CCN(CC)c1cc(C)c2cc(NC(=O)c3cccc(OC)c3)ccc2n1,u,u,x,x,9%
CCOC(=O)c1ccc(NC(=O)c2nn(C)cc2Br)cc1,-2%,-1%,7%,0%,1%
C[C@]12CCC(=O)C=C1C=C[C@@H]1[C@@H]2CC[C@@]2(C)[C@H]1CC[C@@]21CCC(=O)O1,x,x,16%,-6%,x
Cn1c(=O)c2c(nc(NCc3ccccc3)n2Cc2ccccc2)n(C)c1=O,-14%,u,x,x,u
CC(C)C[C@H](NC(=O)c1nc[nH]c1C(=O)N1CCN(c2ccccc2)CC1)C(=O)OC(C)(C)C,-1%,-21%,13µM*,u,4%
COc1cccc(OCCNC(=O)CSc2ccc(C(F)(F)F)cc2[N+](=O)[O-])c1,u,u,8%,3.5µM*,7%
O=C(NCCCc1nc2ccccc2n1Cc1ccc(Cl)cc1)c1ccco1,-9%,-5%,x,x,1%

# Screening results: PubChem, National Center for Advancing Translational Sciences (NCATS)
